# Screening results deposited in PubChem by several laboratories.
# E coli RNAP: inhibitors of Escherichia coli RNA polymerase; P0A8V2; E. coli RNA polymerase, fluorescence transcription assay; inhibition, %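 (tested at 10 µM)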; hit rate 0.2% among 62,000; in the data active = inhibition above about 20%;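 note: 0% = enzyme without compound and 100% = no enzyme blank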
# TNAP act DEA: activates human TNAP at intermediate phosphate acceptor concentration; purified TNAP, CDP-star luminescence, 100 mM DEA, 30 min; hits give high values; scale: 0 levamisole-inhibited, 1 vehicle-only enzyme; activation factor at 20 µM; 64,000 tested, under 10 active;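 active = activation factor of at least 2 at 20 µM, relative to controls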
# Target sequence (P05186 whole entry, looked up): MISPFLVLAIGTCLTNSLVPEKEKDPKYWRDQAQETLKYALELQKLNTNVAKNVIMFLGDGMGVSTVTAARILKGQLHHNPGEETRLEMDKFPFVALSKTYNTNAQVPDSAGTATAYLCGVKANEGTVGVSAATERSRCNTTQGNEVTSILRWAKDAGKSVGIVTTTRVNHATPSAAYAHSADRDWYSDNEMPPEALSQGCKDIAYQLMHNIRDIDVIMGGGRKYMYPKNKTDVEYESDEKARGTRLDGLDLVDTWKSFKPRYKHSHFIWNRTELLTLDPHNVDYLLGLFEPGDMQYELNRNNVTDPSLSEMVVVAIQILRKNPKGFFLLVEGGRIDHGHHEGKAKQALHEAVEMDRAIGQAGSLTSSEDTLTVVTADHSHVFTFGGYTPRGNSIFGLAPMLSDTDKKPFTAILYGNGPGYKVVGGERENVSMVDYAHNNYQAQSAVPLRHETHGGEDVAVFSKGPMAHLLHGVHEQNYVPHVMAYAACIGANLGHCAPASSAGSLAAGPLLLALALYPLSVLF
# PLAP act: activators of human placental alkaline phosphatase; P05187; purified PLAP enzyme, luminescent substrate read-out; hits give high values; activation fold at 20 µM; hit rate 1.2% among 96,000; in the data active = activation fold above about 2
# An asterisk follows results filed as active; . = no result shown. This excerpt belongs to a sample that is enriched for hits.
SMILES,E coli RNAP,TNAP act DEA,PLAP act
CCOC(=O)c1csc(Nc2nc3ccc(F)cc3s2)n1,2,1,1.1
COc1ccccc1CNC(=O)N[C@@H](Cc1ccccc1)C(=O)O,10,0.9,1
CCOC(=O)N1CCN(C(=O)Cc2ccc(-n3c(=O)[nH]c4ccccc4c3=O)cc2)CC1,6,1,1.1
C1=C(c2ccccc2)CCN(c2ncnc3nc[nH]c23)C1,4,1.1,2*
COC(=O)c1nn(-c2ccc(Cl)cc2)c(=O)cc1Sc1ccccn1,.,.,0.9
CCN(CC)CCCNc1nc2cc(OC)c(OC)cc2c2nc(-c3cccnc3)nn12,.,.,1.5
CCCCOC(=O)NC1CCS(=O)(=O)C1 (configuration not stated),.,.,1
Cn1c(CCNC(=O)c2ccco2)nc2cc(NS(=O)(=O)c3ccc(Cl)cc3)ccc21,.,0.9,1.5
COC(=O)c1cn(C(=O)c2cccs2)c2ccccc12,9,0.9,0.9
O=CN1CC(=O)N(c2ccccc2)c2c([nH]c3ccccc23)C1,0,0.9,1
COC(=O)c1ccccc1NS(=O)(=O)c1cn(C)c(=O)n(C)c1=O,-13,1,1.1
CCCCC1CC1C(=O)Nc1ncc2c(n1)CC(C)(C)CC2=O (configuration not stated),3,0.9,0.9
Cc1nnc(SCC(=O)N2CC(=O)Nc3ccccc32)n1C,.,.,0.9
COc1ccc(S(=O)(=O)Cc2ccc(C(=O)N3CCN(C(=O)c4ccco4)CC3)o2)cc1,1,0.9,0.9
CC(C(N)=O)N1C(=O)c2cccc3cccc1c23 (configuration not stated),.,.,0.8
CC1CC(C)CN(CCCNC(=O)c2ccc3c(c2)NC(=O)C(N2CCCCC2)S3)C1 (configuration not stated),-11,0.9,1.5
COc1cccc(NC(=S)NNC(=O)c2c([N+](=O)[O-])c(C)nn2C)c1,.,.,2.1*
CCN(CC)CCCNc1nc2cc(OC)c(OC)cc2c2nc(-c3ccccc3)nn12,.,.,2*
O=C(Cc1cccs1)Nc1nc2c(s1)CCCC2,0,0.9,0.9
CCOC(=O)c1c(NC(C)=O)sc2c1CCCNC2=O,2,0.9,0.8
Cc1cc(C)nc(Nc2ncc(O)n2-c2ccc(C)c(C)c2)n1,.,.,2.6*
CC12C(=O)N(Cc3ccco3)C(=O)C1C1c3ccccc3C2c2ccccc21 (configuration not stated),.,.,0.9
O=C(NC1(C(F)(F)F)NC(=O)N(Cc2ccccc2)C1=O)c1cccnc1 (configuration not stated),.,.,1.1
FC(F)(F)c1cnc(Oc2ccccc2-c2nnco2)c(Cl)c1,.,.,2.3*
Clc1cccc(Nc2c3c(nc4ncnn24)CCC3)c1,-4,1.2,2*
SMILES,E coli RNAP,TNAP act DEA,PLAP act
COc1ccc(C(=O)Nc2nnc(-c3ccccc3)o2)cc1OC,1,0.9,2.1*
O=C(CN1CCN(Cc2ccccc2F)C1=O)NCc1ccco1,.,.,2*
CNc1nc(-c2ccccn2)nnc1-c1ccccc1,.,.,1.4
O=C(Nc1ccccc1)c1ccc(N2CCN(c3ccccn3)CC2)c(S(=O)(=O)N2CCOCC2)c1,.,.,2.1*
COc1ccc(Cl)cc1NC(=O)CSc1nnc(CN2CCOCC2)n1-c1ccc(Cl)cc1,.,.,1.8
Cc1cccnc1NCc1ccc(O)c2ncccc12,-1,1.1,2.6*
Cc1ccc(CSCC(=O)N/N=C/c2sccc2C)cc1,.,.,0.5
CCOC(=O)c1nnc(-c2ccccc2)nc1NCc1ccccc1,.,.,1.2
CCCC1CCc2c(sc(N)c2C(N)=O)C1 (configuration not stated),.,.,1.5
COCCNC(=O)Cn1nc(C(F)(F)F)cc1C,3,1,1
O=C(Nc1ccc2oc(-c3ccccc3Cl)nc2c1)c1ncn[nH]1,-4,1.1,2*
CCOCCCNC(=S)NNC(=O)CCn1nc(C)c(Br)c1C,.,.,2.9*
Brc1ccc(-c2nc3ccccc3s2)s1,2,1,1.1
O=C(c1ccc(Cn2cc(Br)cn2)o1)N1N=C(C(F)F)CC1(O)C(F)F (configuration not stated),.,.,2*
Cc1cccc(Nc2ncnc3nc[nH]c23)c1,6,1.1,.
CC(C)n1c(N2CCN(CC(=O)NCc3cccs3)CC2)nc2ccccc21,10,0.9,2*
CCOC(=O)c1c(N2C(=O)Nc3cc(Cl)c(Cl)cc3N2O)sc2c1CCCCC2,.,.,1.3
Cc1ccc(C(=O)NNC(=O)C2CCN(Cc3ccccc3)CC2)cc1,.,.,2.1*
Cc1cccc(/C=C2/S/C(=N/N=C3\CC4CCC3(C)C4(C)C)NC2=O)c1 (configuration not stated),.,.,1.1
COc1ccc(Nc2ncnc3nc[nH]c23)cc1OC,3,1.1,2*
CC(Sc1n[nH]c(N)n1)C(=O)C12CC3CC(CC(C3)C1)C2 (configuration not stated),.,.,2*
COc1cccc(-c2nnc(NC(=O)c3cccc(F)c3)o2)c1,-1,0.9,.
COc1ccc(N2CCN(C(=O)CCNS(=O)(=O)c3ccc(Br)s3)CC2)cc1,10,0.9,1.5
COCc1cc(=O)[nH]c(Nc2nc(C)c3cc(OC)ccc3n2)n1,.,.,2.1*
COc1cccc2sc(Nc3nnc(-c4ccc(F)cc4)o3)nc12,.,.,2.4*
SMILES,E coli RNAP,TNAP act DEA,PLAP act
COc1ccc(-c2nc(C#N)c(NCc3cccnc3)o2)cc1OC,.,.,1.1
c1coc(-c2nnc3sc(Cc4cccs4)nn23)c1,-3,0.9,0.9
CCc1nn2c(=O)cc(CSc3nc4sc5c(c4c(=O)n3C)CCCC5)nc2s1,3,0.9,.
O=C(N/N=C/c1cccs1)C1COc2ccccc2O1 (configuration not stated),.,.,1.4
CC(C)CC(=O)Nc1cc(NC(=O)CC(C)C)cc(C(=O)NC(C)(C)C)c1,.,.,1
O=C(NNC(=O)C1CCCO1)c1ccc(Cl)cc1 (configuration not stated),.,.,2.2*
COC(=O)c1ccc(Nc2nc(C)cc(C)n2)cc1,.,.,1
CC(=O)c1ccc(-n2nnnc2SCC(=O)Nc2cccc(NC(=O)c3ccco3)c2)cc1,.,.,0.9
CC(/C=N/NC(=O)c1n[nH]c2c1CCC2)=C\c1ccccc1,.,.,1.5
CCOc1ccc(-n2c3nc4ccccc4nc3c3c(=O)n(Cc4ccco4)cnc32)cc1,22*,0.8,.
COc1cccc(C2c3c(oc4ccc(Cl)cc4c3=O)C(=O)N2c2cc(C)on2)c1OC (configuration not stated),3,1,1.3
O=C1CCCC(=O)C1=Cc1c[nH]c2ccccc12,.,.,0.9
O=C(Nc1nc2c(s1)CCCC2)C1COc2ccccc2O1 (configuration not stated),4,0.9,1.1
COc1ccc(CC(=O)NC(C)c2nnc(SCCOc3ccc(OC)cc3)n2C)cc1 (configuration not stated),.,.,1.1
Cc1cc(C(F)(F)F)nn1CC(=O)NNC(=S)Nc1ccc(Cl)cc1,.,.,1.2
CCn1c(C)nc2cc(C(=O)OCCC(F)(F)F)ccc21,6,0.8,0.8
CCCN(CCC)S(=O)(=O)c1ccc(C(=O)Nc2nnc(-c3cc(OC)cc(OC)c3)o2)cc1,4,1,2*
